From PubChem BioAssay come the findings set out here.

The term inhibition denotes the drop in the measured response relative to a control, in per cent.

Experiment [1] is described as follows: inhibitors of TNFa-induced NFkB p65 translocation, primary screen, imaging, HUVEC, MLSMR starter and 10KST1 sets (AID 438;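 active = inhibition above 20% together with a positive visual image hit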;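 note: compound added about 3h40 before a 20 min TNFalpha stimulation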;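 for inhibition: signal is the nuclear over cytoplasmic p65 intensity ratio per well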). The note with it: HUVEC TNFa-induced p65 nuclear translocation; cell count: measured here: nuclei count (cytotoxicity indicator), at 2.08 µM; inhibition: at 2 µM, stronger effect = higher value, 0% TNFa-plus-vehicle, 100% no-TNFa wells.
Experiment [2] in a line: inhibitors of mutant huntingtin aggregation, primary screen, imaging, exon1htt(103Q)mCFP cells, high-content imaging (AID 483;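 active = visual image review flags a hit and inhibition of aggregation exceeds 20%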;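 note: compound exposure lasted 3 days before fixation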;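 for nuclei count: percent of the per-plate median nuclei count of sample wells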). The settings on record: exon1htt(103Q)mCFP cell line, aggregate imaging, at 2 µM; inhibition of aggregation: stronger effect = higher value; nuclei count: measured here: cell count, toxicity.
Experiment [3] in a line: inhibitors of E-selectin induction by TNFa, primary screen, imaging, HUVEC, immunofluorescence, MLSMR starter and 10KST1 sets (AID 487;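 active = visually confirmed hit in the image check and inhibition above 20%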;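 for inhibition: signal is fraction of cell area covered by stained E-selectin grains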;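 for nuclei count: 100% = median nuclei count of all wells on the same plate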). The note with it: HUVEC TNFalpha-induced E-selectin immunofluorescence imaging, at 2 µM; inhibition: stronger effect = higher value; nuclei count: measured here: cell number, toxicity.
Experiment [4] deals with Voltage-gated potassium channel subunit beta-2 (Rattus norvegicus) (UniProt P62483). The experiment is described as follows: KvBeta enzyme negative modulators, primary screen, biochemical, NADPH fluorescence (AID 622).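 Note: slope of raw intensity against log time taken from 70 to 1610 s.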 The note with it: recombinant KvBeta, 4-cyanobenzaldehyde reduction, at 10 µM, stronger effect = higher value.
The target is the same in experiment [5]. Briefly: KvBeta positive modulators, primary screen, biochemical, NADPH fluorescence (AID 623;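 active = NADPH fluorescence slope more negative than the mean of all samples by about 3 SD, 99.7% confidence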;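 note: fluorescence intensity change per second fitted from 20 to 320 s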). The settings on record: Recombinant KvBeta, NADPH fluorescence decrease slope, 10 min; at 10 µM; stronger effect = lower value.
Experiment [6] concerns the target Alpha-2C adrenergic receptor (Homo sapiens) (UniProt P18825). The experiment is described as follows: modulators of alpha2C/GIRK thallium flux, primary screen, cell-based, HEK293 alpha2C/GIRK1/2 (AID 624;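 active = fluorescence slope after compound addition differing from the mean of all screened samples at 99.7% confidence, in either direction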;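 note: slope of fluorescence ratio to pre-addition baseline per second over 15 to 24 s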). The settings on record: thallium flux BTC fluorescence, at 10 µM, actives lie on both sides.
Experiment [7] can be described thus: inhibitors of Sendai virus-induced IRF3 signaling, primary screen, TLR/RLR signaling modifier project, cell-based, Sendai virus stimulus, luciferase, 10K MLSCN set (AID 602276;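 active = inhibition at or above 50% at 10 µM; inactive = inhibition below 50%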;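 note: firefly luciferase from ISG56 promoter only with Renilla not read in this screen; 0% = Sendai virus plus DMSO and 100% = medium plus DMSO without virus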). The note with it: HEK293 RL24 IRF3 luciferase reporter, at 10 µM, stronger effect = higher value. Background: In a reporter assay the amount or activity of a reporter protein is the signal.
The nature of experiment [8]: inhibitors of poly I:C-induced TLR3 signaling, primary screen, cell-based, poly I:C stimulus, luciferase, 10K MLSCN set (AID 602277;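 active = inhibition of the reporter signal at or above 50%; inactive = inhibition below 50%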). The settings on record: HEK293-TLR3 RL24 IRF3 luciferase reporter, at 10 µM, stronger effect = higher value.

Calls of active or inactive are those of the source.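 Rule for the calls, unless noted: active = fluorescence slope higher than the sample average by over 3 SD (cut at about -0.22 in these data, passing the limit was not always enough); inactive = the rest.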 Where a SMILES comes first, the peptide text is derived from it. The star is where a group is joined. Boc = CC(C)(C)OC(=O)*

Voltage-gated potassium channel subunit beta-2 (Rattus norvegicus), sequence (P62483 whole entry, looked up): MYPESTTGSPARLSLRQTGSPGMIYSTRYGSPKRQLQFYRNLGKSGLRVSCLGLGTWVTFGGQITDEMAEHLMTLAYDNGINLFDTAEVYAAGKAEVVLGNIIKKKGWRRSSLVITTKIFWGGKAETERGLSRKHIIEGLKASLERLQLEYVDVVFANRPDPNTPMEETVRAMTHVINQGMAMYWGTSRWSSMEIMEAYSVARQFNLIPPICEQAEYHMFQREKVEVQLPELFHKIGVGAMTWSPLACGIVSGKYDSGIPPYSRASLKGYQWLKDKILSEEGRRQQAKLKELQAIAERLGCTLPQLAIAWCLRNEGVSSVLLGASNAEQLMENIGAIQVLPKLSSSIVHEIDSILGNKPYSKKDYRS
Alpha-2C adrenergic receptor (Homo sapiens), sequence (P18825 whole entry, looked up): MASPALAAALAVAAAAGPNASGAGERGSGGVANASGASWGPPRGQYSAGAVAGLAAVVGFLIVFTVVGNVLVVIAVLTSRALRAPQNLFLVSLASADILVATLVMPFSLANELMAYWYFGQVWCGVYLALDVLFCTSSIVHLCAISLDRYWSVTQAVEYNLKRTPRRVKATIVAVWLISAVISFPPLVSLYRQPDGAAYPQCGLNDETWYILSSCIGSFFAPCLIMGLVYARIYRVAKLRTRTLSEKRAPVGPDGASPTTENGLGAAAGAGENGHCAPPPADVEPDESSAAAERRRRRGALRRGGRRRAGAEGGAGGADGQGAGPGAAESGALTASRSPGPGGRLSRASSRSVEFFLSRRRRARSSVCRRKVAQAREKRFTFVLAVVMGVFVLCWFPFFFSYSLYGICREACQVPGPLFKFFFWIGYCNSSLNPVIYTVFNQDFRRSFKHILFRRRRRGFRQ

Regarding `CCC(C)C(NC(=O)OC(C)(C)C)C(=O)NC(CC(C)C)C(N)=O` (stereo not drawn) (Boc-Ile-Leu-NH2; configuration not given here), the cell count in experiment [1] was 399. The inhibition is 1.3% (inactive) in experiment [1], 56.6% (inactive) in experiment [3], -6.01% (inactive) in experiment [7] and 10.9% (inactive) in experiment [8]. The inhibition of aggregation in experiment [2] was 7.1% (inactive). For the same molecule, the results for the nuclei count in experiment [2] and in experiment [3] were 88.9% and 89.8%, respectively. The fluorescence slope in experiment [4] was -0.516 (inactive). Moreover, the NADPH fluorescence slope in experiment [5] is -6.5e-05 (inactive). For the same molecule, the slope in experiment [6] is 0.00654 (inactive).

For the molecule `Cc1cc(=O)oc2c1c(C)nn2-c1ccc(C(=O)OC(C)C)cc1`, the cell count in experiment [1] is 741. For the same molecule, the inhibition in experiment [1] is -2.9% (inactive); in experiment [3], -67.2% (inactive); in experiment [7] it was 8% (inactive); in experiment [8] it was 26.1% (inactive). For the same molecule, the inhibition of aggregation in experiment [2] was -39.6% (inactive). Further, the nuclei count in experiment [2] and in experiment [3] was 106% in each case. Further, in experiment [4], the fluorescence slope is -0.529 (inactive). Also, the NADPH fluorescence slope in experiment [5] is -1.2e-05 (inactive). For the same molecule, the slope in experiment [6] was 0.00612 (inactive).

`COC(=O)Cc1c(C)c2ccc(OCC(=O)N3CCOCC3)cc2oc1=O`: the cell count in experiment [1] came to 439. Besides, the inhibition is 15.7% (inactive) in experiment [1], -28.7% (inactive) in experiment [3], 17.8% (inactive) in experiment [7] and 13.9% (inactive) in experiment [8]. Further, the inhibition of aggregation in experiment [2] was 7.7% (inactive). Also, the nuclei count in experiment [2] was 113%; in experiment [3], 74.6%. For the same molecule, the fluorescence slope in experiment [4] is -0.363 (inactive). Also, the NADPH fluorescence slope in experiment [5] is -1.5e-05 (inactive). Besides, in experiment [6], the slope was 0.00545 (inactive).

For `COc1ccc(Br)cc1CNC(=O)CCc1nc(-c2ccc(C)cc2)no1`, the cell count in experiment [1] was 517. Also, the inhibition is -4% (inactive) in experiment [1], -2.8% (inactive) in experiment [3], 15.2% (inactive) in experiment [7] and 28.1% (inactive) in experiment [8]. In addition, the inhibition of aggregation in experiment [2] is -13.7% (inactive). The nuclei count in experiment [2] was 98.4%; in experiment [3], 120%. Also, the fluorescence slope in experiment [4] was -0.314 (inactive). In experiment [5], the NADPH fluorescence slope was -6.4e-07 (inactive). The slope in experiment [6] is 0.00305 (inactive).

Take `CCOC(=O)N1CCN(C(=O)c2cccn3c(=O)c4sccc4nc23)CC1`: the cell count in experiment [1] turned out to be 502. Also, the inhibition is 1.1% (inactive) in experiment [1], -5.7% (inactive) in experiment [3], -8.79% (inactive) in experiment [7] and -5.35% (inactive) in experiment [8]. Also, the inhibition of aggregation in experiment [2] is -5.5% (inactive). For the same molecule, the nuclei count in experiment [2] stood at 102%; in experiment [3] it was 114%. Moreover, the fluorescence slope in experiment [4] was -0.0756 (inactive). For the same molecule, the NADPH fluorescence slope in experiment [5] is 1.5e-05 (inactive). Besides, the slope in experiment [6] is 0.00326 (inactive).

For the molecule `COc1ccc(CCn2c(C)cc(C(=O)CSc3nnnn3C)c2C)cc1`, the cell count in experiment [1] was found to be 441. Besides, the inhibition in experiment [1] was -1.5% (inactive); in experiment [3], -45.2% (inactive); in experiment [7], 0.703% (inactive); in experiment [8] it was -19.8% (inactive). In experiment [2], the inhibition of aggregation is -14.4% (inactive). Also, the nuclei count was 131% in experiment [2] and 110% in experiment [3]. Moreover, in experiment [4], the fluorescence slope is -0.412 (inactive). The NADPH fluorescence slope in experiment [5] is 4.6e-05 (inactive). Moreover, the slope in experiment [6] was 0.00361 (inactive).

Regarding `CC(NC(=O)C1CCCN(S(=O)(=O)c2cccs2)C1)c1ccccc1` (stereo not drawn), in experiment [1], the cell count came to 816. For the same molecule, the inhibition was -1.4% (inactive) in experiment [1], -1.1% (inactive) in experiment [3], 12.2% (inactive) in experiment [7] and 34.2% (inactive) in experiment [8]. In experiment [2], the inhibition of aggregation is -6.6% (inactive). Besides, the nuclei count was found to be 106% in experiment [2] and 112% in experiment [3]. The fluorescence slope in experiment [4] was -0.583 (inactive). In experiment [5], the NADPH fluorescence slope is -4.2e-05 (inactive). For the same molecule, in experiment [6], the slope was 0.00498 (inactive).

As for `CCC(C)NC(=O)c1cn(CC)c2ccc(S(=O)(=O)N(C)C)cc2c1=O` (stereo not drawn), in experiment [1], the cell count stood at 603. For the same molecule, the inhibition in experiment [1] was -11.6% (inactive); in experiment [3] it was -70.7% (inactive); in experiment [7], 19.1% (inactive); in experiment [8], 29.7% (inactive). The inhibition of aggregation in experiment [2] is -11.6% (inactive). The nuclei count in experiment [2] came out at 111%; in experiment [3], 125%. Moreover, the fluorescence slope in experiment [4] was -0.376 (inactive). Also, the NADPH fluorescence slope in experiment [5] was 1.4e-05 (inactive). In experiment [6], the slope was 0.00604 (inactive).

For the molecule `COc1ccc(CCNc2oc(COc3ccc(F)cc3)nc2C#N)cc1`, the cell count in experiment [1] was determined as 407. The inhibition in experiment [1] is -9.8% (inactive); in experiment [3], 17% (inactive); in experiment [7] it was 15.6% (inactive); in experiment [8], 23.5% (inactive). Moreover, the inhibition of aggregation in experiment [2] is 8.7% (inactive). Besides, the nuclei count in experiment [2] came to 88.8%; in experiment [3] it was 74.8%. Also, the fluorescence slope in experiment [4] was -0.608 (inactive). The NADPH fluorescence slope in experiment [5] is -3.3e-06 (inactive). In addition, the slope in experiment [6] was 0.00681 (inactive).

Take `CC1CCN(CCCNC(=O)c2coc3nc4ccccc4nc23)CC1`: in experiment [1], the cell count came to 311. The inhibition was -0.8% (inactive) in experiment [1], -33.9% (inactive) in experiment [3], -4.6% (inactive) in experiment [7] and 46.6% (inactive) in experiment [8]. Also, the inhibition of aggregation in experiment [2] is -17.9% (inactive). In addition, the results for the nuclei count in experiment [2] and in experiment [3] were 110% and 117%, respectively. The fluorescence slope in experiment [4] is -0.351 (inactive). The NADPH fluorescence slope in experiment [5] is -3.5e-06 (inactive). The slope in experiment [6] is 0.00542 (inactive).

For the molecule `Cc1ccccc1OCc1nnc2n1CC(C)S2` (stereo not drawn), the cell count in experiment [1] came to 547. For the same molecule, the inhibition in experiment [1] was 6.8% (inactive); in experiment [3], -53.4% (inactive); in experiment [7], 8.61% (inactive); in experiment [8], 13.6% (inactive). The inhibition of aggregation in experiment [2] was -4.9% (inactive). The nuclei count in experiment [2] stood at 131%; in experiment [3], 105%. For the same molecule, the fluorescence slope in experiment [4] is -0.562 (inactive). For the same molecule, the NADPH fluorescence slope in experiment [5] was -4e-05 (inactive). Further, the slope in experiment [6] was 0.00737 (inactive).

For the molecule `CC(C)(C)OC(=O)N1CCCC1C(=O)N1CCc2ccccc21` (stereo not drawn), the cell count in experiment [1] turned out to be 411. The inhibition in experiment [1] was 5.6% (inactive); in experiment [3] it was -19.6% (inactive); in experiment [7], 10.9% (inactive); in experiment [8], 33.9% (inactive). In addition, the inhibition of aggregation in experiment [2] was -0.3% (inactive). Moreover, the nuclei count in experiment [2] worked out at 103%; in experiment [3], 104%. Besides, in experiment [4], the fluorescence slope was -0.614 (inactive). Further, the NADPH fluorescence slope in experiment [5] was -1.2e-06 (inactive). The slope in experiment [6] is 0.00514 (inactive).

In the case of `O=C1CC(c2cccs2)CC2=C1C(c1ccccc1)n1ncnc1N2` (stereo not drawn), in experiment [1], the cell count was 577. Moreover, the inhibition was 3.1% (inactive) in experiment [1], -72.5% (inactive) in experiment [3], 13.5% (inactive) in experiment [7] and 25.2% (inactive) in experiment [8]. Further, the inhibition of aggregation in experiment [2] is 4.6% (inactive). For the same molecule, the values for the nuclei count in experiment [2] and in experiment [3] were 90.7% and 98.9%, respectively. Further, the fluorescence slope in experiment [4] was -0.597 (inactive). Also, the NADPH fluorescence slope in experiment [5] is 4.2e-06 (inactive). In addition, the slope in experiment [6] was 0.00446 (inactive).
